PubChem BioAssay (NCATS)
Records with an inconclusive call do not appear. Values without a mark were called inactive. The source made the active and inactive calls. The call rests on the fitted dose curve; in most records, active means well fitted curve in the direction sought with a large enough effect; inconclusive means small, poorly fitted or top-dose-only effect, or another doubt; inactive means no such curve, though single readings can be large; an effect the other way counts as inactive or inconclusive.

How the values were obtained:
CASKI = test: Primary qHTS to identify gynecologic anti-cancer compounds using libraries of approved drugs and bioactive compounds (AID 1345084); conditions: Gynecologic cancer cell panel viability, ATPlite luminescence, 48 h; series mostly up to 57.5 µM; further: nearly all actives have a fitted effect of over 55% in size
Summary of the method: (§1)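 Cells, 1,000 per well, were allowed to settle for 16 h at 37 C before compound addition. Five concentrations were tested for 48 h, and viability was read by ATPlite luminescence after 15 min at room temperature.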

Hek293T = test: as above; conditions: Gynecologic cancer cell panel viability, ATPlite luminescence, 48 h, control line for the selectivity index; series mostly up to 57.5 µM
Summary of the method: as §1

OV90 = test: as above; conditions: Gynecologic cancer cell panel viability, ATPlite luminescence, 48 h; series mostly up to 57.5 µM
Summary of the method: as §1

PA-1 = test: as above; conditions: Gynecologic cancer cell panel viability, ATPlite luminescence, 48 h; series mostly up to 57.5 µM
Summary of the method: as §1

HeLa = test: as above; conditions: Gynecologic cancer cell panel viability, ATPlite luminescence, 48 h; series mostly up to 57.5 µM
Summary of the method: as §1

SKOV3 = test: as above; conditions: Gynecologic cancer cell panel viability, ATPlite luminescence, 48 h; series mostly up to 57.5 µM
Summary of the method: as §1

[1] = qHTS assay to identify inhibitors of the type 1 interferon - major histocompatibility complex class I in skeletal muscle: Counter screen cell viability and HiBit confirmation (AID 1347412); conditions: iHSKM muscle cells + IFN-b, HiBiT or CellTiter-Glo, 24 h; for activity change, negative = inhibition: Viability, at 45.9 µM (top of the series); on all read-outs here: nearly all actives have a fitted effect of over 60% in size
Summary of the method: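 Myoblasts (C25cl48, HLA-B HiBiT) seeded in medium without dexamethasone, IFN-b 4 ng/ml added except unstimulated columns; 1 hr later compounds pinned (12-pt 1:3, top 46 uM final). Incubated 24 hrs, lysed 10 min, luminescence measured.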

Es-2 = test: Primary qHTS to identify gynecologic anti-cancer compounds using libraries of approved drugs and bioactive compounds (AID 1345084); conditions: Gynecologic cancer cell panel viability, ATPlite luminescence, 48 h; series mostly up to 57.5 µM; further: nearly all actives have a fitted effect of over 55% in size
Summary of the method: as §1

Tov-21-G = test: as above; conditions: Gynecologic cancer cell panel viability, ATPlite luminescence, 48 h; series mostly up to 57.5 µM
Summary of the method: as §1

Tov112D = test: as above; conditions: Gynecologic cancer cell panel viability, ATPlite luminescence, 48 h; series mostly up to 57.5 µM
Summary of the method: as §1

JEG-3 = test: as above; conditions: Gynecologic cancer cell panel viability, ATPlite luminescence, 48 h; series mostly up to 57.5 µM
Summary of the method: as §1
On the % scale 0 is the no-effect control and ±100 the full control effect; potency means the concentration at half of the fitted maximal effect.

Which results are given for `CN(C)c1nc(NC2CCC(NC(=O)c3ccc(F)c(F)c3)CC2)nc2ccccc12` (stereo unspecified)?
Potency (CASKI): inactive; Potency (Hek293T): 28.2 µM (active); Potency (OV90): 11.2 µM (active); Potency (PA-1): 14.1 µM (active)

With `Cn1cncc1C(N)(c1ccc(Cl)cc1)c1ccc2c(c1)c(-c1cccc(Cl)c1)cc(=O)n2C` (stereo unspecified) as the compound, how does the Potency (CASKI) read?
Its Potency is “inactive”.

And the Potency (HeLa)?
Its Potency is “inactive”.

What about the Potency (SKOV3) of the same compound?
The Potency was “inactive”.

What about the activity change, negative = inhibition [1] of the same compound?
Its activity change, negative = inhibition is -22.3%.

With `Cc1cc(O)c(-c2ccc([C@@H](C)CN(C)C)cc2)c2c1[nH]c(=O)c1sccc12` as the compound, how does the Potency (CASKI) read?
Its Potency is 0.251 µM (active).

And the Potency (Es-2)?
Its Potency is 0.282 µM (active).

And the Potency (HeLa)?
The Potency was 0.447 µM (active).

What about the Potency (Hek293T) of the same compound?
The Potency was 0.158 µM (active).

What about the Potency (PA-1) of the same compound?
Its Potency is 0.282 µM (active).

And the Potency (Tov-21-G)?
Its Potency is 0.316 µM (active).

And the Potency (Tov112D)?
Its Potency is 0.282 µM (active).

What about the Potency ([1]; HiBiT) of the same compound?
The Potency was 0.0787 µM (active).

What about the activity change, negative = inhibition [1] of the same compound?
Its activity change, negative = inhibition is -2.3%.

For `CCC(C)C(=O)OC1CC(O)C23C4OCC5(C(O)CC2C1(C)C(O)O4)C3C(=O)CC1(C)C(c2ccoc2)CC2OC215` (stereo unspecified), which Potency (CASKI) is on record?
Its Potency is “inactive”.

What about the Potency (Hek293T) of the same compound?
The Potency was 10 µM (active).

And the Potency (JEG-3)?
Its Potency is “inactive”.

And the Potency (OV90)?
Its Potency is 1.78 µM (active).

And the Potency (Tov112D)?
Its Potency is 11.2 µM (active).

Which Potency (CASKI) does the source give for `O=C(Nc1nc2ccccc2n1CCc1ccccc1)c1ccccc1` here?
Its Potency is “inactive”.

What about the Potency (HeLa) of the same compound?
The Potency was “inactive”.

And the Potency (PA-1)?
Its Potency is 31.6 µM (active).

With `CCn1c(=O)c(-c2ccn[nH]2)cc2c(C)nc(N)nc21` as the compound, how does the Potency (CASKI) read?
Its Potency is 15.8 µM (active).

And the Potency (HeLa)?
The Potency was 8.91 µM (active).

What about the Potency (Hek293T) of the same compound?
The Potency was 8.91 µM (active).

What about the Potency (JEG-3) of the same compound?
Its Potency is “inactive”.

And the Potency (OV90)?
The Potency was 14.1 µM (active).

And the Potency (SKOV3)?
The Potency was 10 µM (active).
